Screening results deposited in PubChem BioAssay by National Center for Advancing Translational Sciences (NCATS).
The sample as a whole holds a higher share of hits than the screen did.
KDM5B inh: blocks human KDM5B histone demethylase activity. 220,000 compounds, 2.6% hits. AID 1347165. Potency, µM (top dose mostly 57.7 µM), actives largely listed as inhibitors. KDM5B demethylase, FDH-coupled NADH fluorescence (FDH is formaldehyde dehydrogenase). Q9UGL1; active means well fitted inhibition curve with a large enough effect; further: 0% is about no effect; nearly all actives have a fitted effect of over 70% in size
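Measured: NADH fluorescence change, 30 min, RT. System: KDM5BΔAP 200 nM final, H3K4me3 peptide, α-KG, Fe(II), ascorbate, NAD⁺ plus FDH, pH 7.5 HEPES. Compounds: titrated, 10 min pre-incubation with enzyme.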
Active calls of the source: *; ! = repeats disagree. Potency means the concentration at half of the fitted maximal effect.

For Cc1cc(-c2csc(NC3CCCC3)n2)c(C)n1NC(=O)c1nn(C)c(=O)c2ccccc12 the results were KDM5B inh inactive.
For O=c1[nH]c(-c2ccc(F)cc2)nc2c1CCN(S(=O)(=O)c1cccs1)C2 the results were KDM5B inh 32µM*.
`N#Cc1ccc(C(=O)N2Cc3[nH]cnc3C[C@H]2c2nc(-c3ccc4c(c3)OCO4)no2)cc1` gave KDM5B inh inactive.
`CCOc1ccc(C(C)NC(=O)c2snnc2CC)cc1OCC` (centres undefined) gave KDM5B inh inactive.
For CNCC(=O)NC1CCCN(c2ccc(C(F)(F)F)cn2)C1 (centres undefined) the results were KDM5B inh 28µM*.
COc1ccc(NC(=O)c2nn(C)c(=O)c3ccccc23)cc1OC1CCCC1 was read as KDM5B inh inactive.
`CN(C)c1cccc(NC(=O)Cc2c[nH]c3ncc(-c4cccnc4)cc23)c1` gave KDM5B inh inactive.
Screening CCn1nc(C(=O)OC(C)C(=O)c2c[nH]c3ccccc23)c2ccccc2c1=O (centres undefined) returned KDM5B inh inactive.
Screening O=C(NCc1cccnc1)c1ccc2c(c1)n(Cc1ccccc1)c(=O)c1ccnn12 returned KDM5B inh 28µM*.
`COc1ccc(C(=O)Nc2ccc(Cl)cc2C(=O)N2CCCCCC2)cc1` gave KDM5B inh inactive.
`CCCCN1C(=O)C2(CC(=O)Nc3[nH]ncc32)c2ccccc21` (centres undefined) gave KDM5B inh inactive.
Screening Cc1ccc2c(=O)cc(C(=O)Nc3ccc4nsnc4c3)oc2c1 returned KDM5B inh inactive.
`O=C(c1ccccc1F)N1CCCC2(C1)C(=NC1CCCC1)NC(=O)N2c1cccnc1` (centres undefined) gave KDM5B inh inactive.
`CC1(C)CNC(=O)c2nc(C3CCCN(Cc4ccccc4)C3)[nH]c2C1` (centres undefined) gave KDM5B inh inactive.
`CCCSc1nc2c(c(=O)[nH]c(=O)n2C)n1Cc1ccccc1Cl` gave KDM5B inh inactive.
c1ccc(CN2CCNc3cc(-c4ccncc4)ncc3C2)cc1 was read as KDM5B inh inactive.
Screening O=C(c1nc(-c2cc(Cl)cc(Cl)c2)c2ccccn12)N1CCCC1 returned KDM5B inh 28µM*.
Screening NCc1ccc(-c2nc(C3CCOC3)nn2Cc2ccccc2)cc1 (centres undefined) returned KDM5B inh inactive.
For CC(=O)c1sc2ccccc2c1C the results were KDM5B inh inactive.
For CN1C(=O)C(CC(=O)NCC2CCN(Cc3ccc(F)cc3)CC2)=C2CCCCC21 (centres undefined) the results were KDM5B inh inactive.
COc1ccc(C(=O)N2CCC3(CC2)CC(=O)Nc2ccccc2O3)cc1 was read as KDM5B inh inactive.
Screening N#CCCN(C(=O)Cn1nc(Cc2cccnc2)c2ccccc2c1=O)c1ccccc1 returned KDM5B inh inactive.
Screening COCCNC(=O)c1cn2ccnc(-c3ccc(OC)cc3)c2n1 returned KDM5B inh 20µM*.
CN1C(=O)c2cccn2CC1CNC(=O)Nc1ccccc1 (centres undefined) was read as KDM5B inh inactive.
For COCCNc1oc(-c2ccc(OC)cc2)nc1S(=O)(=O)c1ccccc1 the results were KDM5B inh inactive.
CN(C)c1ccc(C(=O)N2CCN(c3nnc4ccccn34)CC2)cc1 was read as KDM5B inh 18µM*.
For CC1(C)[C@H](Cc2cc(-c3ccc(F)cc3)on2)C[C@@H]1NCc1cccnc1 the results were KDM5B inh inactive.
For O=C(Cc1cccc(F)c1)NCc1nnc2ccc(-c3ccc(Cl)cc3)nn12 the results were KDM5B inh 25µM*.
For CCn1cc(C(=O)NC(C)C(=O)Nc2ccc(C)cc2F)c(C)n1 (centres undefined) the results were KDM5B inh inactive.
`Cc1ccc(C(=O)NCCn2ccn3nc(-c4ccc(F)cc4)cc3c2=O)cc1F` gave KDM5B inh inactive.
Cc1ccc(NC(=O)C2=C(c3ccccc3)NC(=S)NC2c2ccccc2)cc1 (centres undefined) was read as KDM5B inh inactive.
For O=C1[C@@H]2C[C@@H](CN2Cc2ccccc2)Oc2ccccc2N1CC1CC1 the results were KDM5B inh inactive.
For COc1cc(OC)c(OC)cc1/C=C1\Oc2cc(OS(=O)(=O)c3ccccc3)ccc2C1=O the results were KDM5B inh inactive.
Screening O=C(CCc1nc2ccccc2c(=O)[nH]1)N1CCCC1CC1CCCCC1 (centres undefined) returned KDM5B inh inactive.
`CCOc1ccc(C2Cn3nnc(-c4nc(-c5ccccc5Br)no4)c3CO2)cc1` (centres undefined) gave KDM5B inh 22µM*.
For CN(Cc1ccccc1)C(=O)NC1CCCC(C(F)(F)F)C1 (centres undefined) the results were KDM5B inh inactive.
Screening COc1ccc(-c2nn(-c3ccccc3)cc2CN2C[C@@H](C)O[C@@H](C)C2)c(F)c1 returned KDM5B inh inactive.
CC(C[N+](C)(C)C)OC(=O)c1ccc2c(c1)OCO2 (centres undefined) was read as KDM5B inh inactive.
Screening CCN(Cc1ccncc1)C(=O)c1cc(-c2cnn(CC)c2)nc2cc(C)ccc12 returned KDM5B inh 28µM*.
For Cc1cc(C)c2c(=O)cc(C(=O)N(Cc3cccs3)C3CCS(=O)(=O)C3)oc2c1 (centres undefined) the results were KDM5B inh inactive.
For O=C(NCc1coc(-c2cccs2)n1)c1cccc(Cl)c1Cl the results were KDM5B inh inactive.
For CCN(CC)Cc1ccccc1CNC(=O)CCn1cnc2sc(C)c(C)c2c1=O the results were KDM5B inh inactive.
`CCOC(=O)C(C(C)=O)=C1SCCS1` gave KDM5B inh inactive.
For NCc1ccccc1-c1ccsc1 the results were KDM5B inh inactive.
Fc1c(C(F)(F)F)nc2ccc(Br)cn12 was read as KDM5B inh inactive.
For COc1ccc(Nc2nc(-c3ccc4c(c3)CCC(=O)N4)cs2)cc1 the results were KDM5B inh inactive.
`O=C1CCN(S(=O)(=O)c2ccccc2)CCCN(S(=O)(=O)c2ccc3c(c2)CCC3)CCN1` gave KDM5B inh inactive.
Screening CSCCC(=O)N1CCC2(CCN(Cc3ccccn3)CC2)C(CO)C1 (centres undefined) returned KDM5B inh inactive.
For COc1cccc(NC(=O)CCc2ncc(-c3ccc(Cl)cc3)o2)c1 the results were KDM5B inh inactive.
Cn1c(=O)c2cc(C(=O)Nc3nc(-c4ccc(C(C)(C)C)cc4)cs3)cnc2n(C)c1=O was read as KDM5B inh inactive.
O=C(NCc1ccc(F)cc1)c1nc(-c2cc(Cl)cc(Cl)c2)c2ccccn12 was read as KDM5B inh inactive.
For Cc1cn2nc(C(=O)N3CCN(c4ccccn4)CC3)cc2c(N2CCCC2)n1 the results were KDM5B inh 25µM*.
For CCc1cccc2c(C(=O)O)c[nH]c12 the results were KDM5B inh inactive.
O=C(NCC1CCCO1)N1CCc2c(nc3cc(-c4ccccc4Cl)[nH]n3c2=O)C1 (centres undefined) was read as KDM5B inh 20µM*.
Screening Cc1oc(-c2ccccc2)nc1C(=O)NCCN1CCOCC1 returned KDM5B inh inactive.
For Cc1ccccc1N1CCN(C(=O)c2cc3ccccc3[nH]2)CC1 the results were KDM5B inh inactive.
O=C(Nc1ccc(C(=O)N2CCCCC2)cc1)Nc1cccc(Cl)c1 was read as KDM5B inh inactive.
Screening O=C(Cn1cccc1-c1nc(-c2ccccc2)no1)NCc1ccccc1Cl returned KDM5B inh inactive.
For Cc1cc(-c2cc3c(ccn3C(C)C)c(C(=O)NCc3c(C)cc(C)[nH]c3=O)n2)ccn1 the results were KDM5B inh inactive.
Screening COc1cccc(-c2cn3c(n2)N(C(=O)Cn2ccnc2)CCC3)c1 returned KDM5B inh inactive.
Screening O=C(NCCc1ccccn1)c1cc(-c2ccccc2)nc2ccccc12 returned KDM5B inh inactive.
Screening COc1cc(-c2nc(-c3c(C)noc3C)cc3c2cc(C)n3CCN(C)C)ccn1 returned KDM5B inh 32µM*.
